A number with no mark means an inactive call. Results filed as inconclusive are left out. A call without a number means that no potency is given here. Activity calls are given as the source filed them. Unless noted, the call rests on the fitted dose curve; in most records, active means well fitted curve in the direction sought with a large enough effect; inconclusive means small, poorly fitted or top-dose-only effect, or another doubt; inactive means no such curve, though single readings can be large; an effect the other way counts as inactive or inconclusive.
Assays:
[1] = target: Alpha-galactosidase (Coffea arabica) (UniProt Q42656); experiment: Counterscreen for Glucocerebrosidase Inhibitors: qHTS Assay for Coffee Bean alpha-Galactosidase at pH 4.5 (AID 957); details: purified coffee bean alpha-galactosidase, fluorogenic substrate; series mostly up to 76.9 µM
Alpha-galactosidase (Coffea arabica), sequence (Q42656 whole entry, looked up): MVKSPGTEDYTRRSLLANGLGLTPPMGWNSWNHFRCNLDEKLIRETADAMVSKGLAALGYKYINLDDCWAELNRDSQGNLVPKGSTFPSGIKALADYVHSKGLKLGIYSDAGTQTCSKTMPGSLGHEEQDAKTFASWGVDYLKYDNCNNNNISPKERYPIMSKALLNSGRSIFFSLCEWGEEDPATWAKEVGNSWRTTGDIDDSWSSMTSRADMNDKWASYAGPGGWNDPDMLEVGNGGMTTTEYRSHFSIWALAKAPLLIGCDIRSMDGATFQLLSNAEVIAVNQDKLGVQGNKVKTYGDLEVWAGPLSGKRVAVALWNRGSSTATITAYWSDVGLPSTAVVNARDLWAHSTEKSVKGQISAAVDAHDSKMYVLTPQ
How it was run: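 Quantitative HTS of compounds (0.7 nM to 77 uM) against coffee bean alpha-galactosidase at pH 4.5, measuring 4-methylumbelliferone fluorescence released from 80 uM substrate.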

[2] = target: Alpha-galactosidase (Coffea arabica) (UniProt Q42656); experiment: Counterscreen for Glucocerebrosidase Inhibitors: qHTS Assay for Coffee Bean alpha-Galactosidase at pH 5.9 (AID 998); details: coffee bean alpha-galactosidase enzyme assay; series mostly up to 76.9 µM
How it was run: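 Enzyme 2 nM + cpd (0.7 nM–77 uM titration) + 4-MU-alpha-Gal 80 uM, pH 5.9 citrate/Tween-20, RT 20 min, NaOH/glycine stop pH 10, fluor 365/440. Normalized to no-enzyme and full-activity controls; Hill-fit AC50.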

[3] = Validation screen for small molecules that induce genotoxicity in human embryonic kidney (HEK293T) cells expressing luciferase-tagged ELG1 (AID 493106); details: luminescence; series mostly up to 46.1 µM
How it was run: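 In this validation screen, increased ELG1-luciferase signal flags compounds causing genetic stress. HEK293T reporter cells are treated 16 hr (37 °C, 5% CO2), developed with ONE-Glo for 30 min at room temperature, and imaged on a CCD-based reader.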

[4] = target: ATPase family AAA domain-containing protein 5 (Homo sapiens) (UniProt Q96QE3); experiment: Validation screen for small molecules that inhibit ELG1-dependent DNA repair in human embryonic kidney (HEK293T) cells expressing luciferase-tagged ELG1 (AID 493107); details: HEK293T ELG1-luciferase level, luminescence, 5-fluorouridine co-treatment, 16 h; series mostly up to 46.1 µM; further: potency means the concentration at half of the fitted maximal effect; nearly all actives have a fitted effect of over 70% in size
ATPase family AAA domain-containing protein 5 (Homo sapiens), sequence (Q96QE3 whole entry, looked up, the tested form may be a part): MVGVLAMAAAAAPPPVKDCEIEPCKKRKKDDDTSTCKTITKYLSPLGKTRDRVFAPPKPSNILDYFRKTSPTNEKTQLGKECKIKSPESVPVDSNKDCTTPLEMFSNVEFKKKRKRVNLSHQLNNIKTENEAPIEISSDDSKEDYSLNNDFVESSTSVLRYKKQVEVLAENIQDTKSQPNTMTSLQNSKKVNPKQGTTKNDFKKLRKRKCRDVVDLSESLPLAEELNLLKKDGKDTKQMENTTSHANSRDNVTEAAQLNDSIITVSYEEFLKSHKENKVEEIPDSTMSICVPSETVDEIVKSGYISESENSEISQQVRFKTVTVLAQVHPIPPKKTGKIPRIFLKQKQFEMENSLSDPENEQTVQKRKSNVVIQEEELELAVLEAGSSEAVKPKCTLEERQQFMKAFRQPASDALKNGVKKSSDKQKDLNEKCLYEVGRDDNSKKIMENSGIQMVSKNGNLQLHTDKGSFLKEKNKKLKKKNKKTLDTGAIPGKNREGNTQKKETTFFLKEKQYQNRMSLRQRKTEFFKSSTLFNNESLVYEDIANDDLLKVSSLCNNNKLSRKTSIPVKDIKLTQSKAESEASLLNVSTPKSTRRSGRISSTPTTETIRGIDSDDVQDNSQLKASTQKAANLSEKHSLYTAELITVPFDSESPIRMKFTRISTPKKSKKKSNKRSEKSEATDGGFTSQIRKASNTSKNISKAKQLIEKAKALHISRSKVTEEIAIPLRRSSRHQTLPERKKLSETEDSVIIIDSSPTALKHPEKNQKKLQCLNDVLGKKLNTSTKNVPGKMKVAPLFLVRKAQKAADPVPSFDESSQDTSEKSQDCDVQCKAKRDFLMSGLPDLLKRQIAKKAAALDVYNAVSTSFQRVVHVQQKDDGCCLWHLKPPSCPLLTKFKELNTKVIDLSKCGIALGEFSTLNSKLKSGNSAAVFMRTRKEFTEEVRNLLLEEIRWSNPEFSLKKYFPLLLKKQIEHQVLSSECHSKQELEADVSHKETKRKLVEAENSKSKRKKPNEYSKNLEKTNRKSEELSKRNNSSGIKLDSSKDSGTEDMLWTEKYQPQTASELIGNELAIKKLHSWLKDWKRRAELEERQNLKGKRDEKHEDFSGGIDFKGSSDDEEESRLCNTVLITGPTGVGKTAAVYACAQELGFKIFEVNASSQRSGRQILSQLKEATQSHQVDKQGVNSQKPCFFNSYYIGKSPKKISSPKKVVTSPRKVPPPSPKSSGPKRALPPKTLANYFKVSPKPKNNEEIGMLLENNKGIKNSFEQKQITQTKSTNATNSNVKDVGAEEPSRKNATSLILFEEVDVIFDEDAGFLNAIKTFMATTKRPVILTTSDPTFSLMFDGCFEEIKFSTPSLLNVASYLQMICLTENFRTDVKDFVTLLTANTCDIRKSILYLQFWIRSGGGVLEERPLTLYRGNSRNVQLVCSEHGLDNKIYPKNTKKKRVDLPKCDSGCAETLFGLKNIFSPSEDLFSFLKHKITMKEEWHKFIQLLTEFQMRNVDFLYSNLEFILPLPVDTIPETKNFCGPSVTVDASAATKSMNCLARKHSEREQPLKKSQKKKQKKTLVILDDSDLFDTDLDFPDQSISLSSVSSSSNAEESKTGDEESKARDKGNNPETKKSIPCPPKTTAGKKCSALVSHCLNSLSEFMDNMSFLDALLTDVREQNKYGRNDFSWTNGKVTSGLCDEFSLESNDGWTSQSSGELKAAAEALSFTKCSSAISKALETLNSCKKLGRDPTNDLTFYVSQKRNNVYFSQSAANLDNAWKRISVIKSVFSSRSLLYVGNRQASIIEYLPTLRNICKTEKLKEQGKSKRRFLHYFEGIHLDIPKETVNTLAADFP
How it was run: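 Compounds reducing 5-fluorouridine-driven ELG1-luciferase signal in HEK293T cells were scored; exposure lasted 16 hr at 37 °C with luminescence detected via ONE-Glo.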

[5] = Inducers of the Endoplasmic Reticulum Stress Response (ERSR) in human glioma: Validation (AID 504836); details: human glioma cells, ER stress response reporter; series mostly up to 38.3 µM
How it was run: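 Stably transfected U87-MG glioma cells carrying a GRP78-based luciferase sensor; 16 h compound incubation. Luminescence end-point read 10 min after Bright-Glo addition at room temperature.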

[6] = qHTS for differential inhibitors of proliferation of Plasmodium falciparum line 7G8 (AID 1815); details: Plasmodium falciparum 7G8 proliferation inhibition; series mostly up to 28.7 µM;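 further: potency means the concentration at half of the fitted maximal effect; parasite growth measured after three days of incubation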
[7] = qHTS for differential inhibitors of proliferation of Plasmodium falciparum line GB4 (AID 1816); details: Potency: Plasmodium falciparum GB4 proliferation inhibition; series mostly up to 28.7 µM;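 further: potency means the concentration at half of the fitted maximal effect; parasite growth measured after 72 h incubation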
[8] = qHTS for differential inhibitors of proliferation of Plasmodium falciparum line Dd2 (AID 1882); details: Potency: Plasmodium falciparum Dd2 proliferation inhibition; series mostly up to 28.7 µM; further: potency means the concentration at half of the fitted maximal effect; nearly all actives have a fitted effect of over 65% in size
How it was run: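 RBC culture, 0.3% parasitemia / 2.5% Hct final; cpd added by pin tool in DMSO; 72 h, 37 C, 5% CO2; lysis buffer + SYBR Green I, o/n RT dark; FI 485/535; norm. to artemisinin 0.29 uM and DMSO.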

[9] = Validation screen for inhibitors of Lassa infection (AID 463096; calls by dose curve); details: Lassa virus infection, cell-based; series mostly up to 46.1 µM
[10] = S16 Schwann cell PMP22 intronic element firefly luciferase assay (AID 624032); details: S16 rat Schwann cells, PMP22 element FLuc, 24 h; series mostly up to 57.5 µM; further: nearly all actives have a fitted effect of over 30% in size; further: potency means the concentration at half of the fitted maximal effect
How it was run: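 Rat S16 Schwann cells stably carrying firefly luciferase driven by a PMP22 intronic element, in 10% FBS, treated 24 h at 37 C. ONE-Glo luminescence normalized to PTC124 control and DMSO (0%); curves classed by r2, magnitude and activity.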

[11] = HepG2 viability counterscreen (readout 2: ATP content) against the NCATS DSHEA and TCM libraries (AID 1794840); details: ATP content luminescence; series mostly up to 27.3 µM;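 further: HepG2 cells exposed to substances for about 24 h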
How it was run: (§1)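 After HepG2 cells attach for ~4 h, substances are added and incubated ~24 h at 37C, 5% CO2. GF-AFC fluorescence then CellTiter-Glo luminescence give protease and ATP readouts.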

[12] = HepG2 viability counterscreen (readout 1: protease activity) against the NCATS DSHEA and TCM libraries (AID 1794841); details: qHTS concentration series; series mostly up to 27.3 µM;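 further: cells exposed to compounds for about 24 h before the protease read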
How it was run: as §1

[13] = KB-3-1 P-gp reporter qHTS against the NCATS DSHEA and TCM libraries (AID 1919975); details: KB-3-1 parental cells, CellTiter-Glo luminescence viability, 72 h; series mostly up to 26.1 µM
How it was run: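 Cell viability qHTS: 500 KB-3-1 cells/well, substances in titration, ~72 h, 37C; luminescent CellTiter-Glo read.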

[14] = qHTS Counterscreen for compound interference against the NCATS DSHEA and TCM libraries (AID 1919978); details: firefly luciferase detection reagent interference, luminescence;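 further: compounds preincubated with 1 µM D-luciferin or buffer before detection reagent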
How it was run: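 Interference check: test samples were incubated with D-luciferin (final 1 uM) or buffer only for 15 min, room temperature, in a qHTS titration up to 39.8 uM, then developed with detection reagent and read by luminescence.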

[15] = Dual reporter qHTS for agonist of Pregnane X Receptor (hPXR) against the NCATS DSHEA and TCM libraries: Fluorescence readout (AID 1920058); details: PXR dual reporter cells; series mostly up to 40 µM
How it was run: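 In this qHTS counter-read, reporter-bearing HepG2 cells in charcoal-stripped serum received substances for approximately 24 h before viability was assessed fluorometrically with CellTiter-Fluor.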

[16] = target: Nuclear receptor subfamily 1 group I member 2 (Homo sapiens) (UniProt O75469); experiment: Dual reporter qHTS for agonist of Pregnane X Receptor (hPXR) against the NCATS DSHEA and TCM libraries: Luminescence readout (AID 1920059); details: hPXR dual reporter cells, luciferase luminescence agonist; series mostly up to 40 µM
Nuclear receptor subfamily 1 group I member 2 (Homo sapiens), sequence (O75469 whole entry, looked up): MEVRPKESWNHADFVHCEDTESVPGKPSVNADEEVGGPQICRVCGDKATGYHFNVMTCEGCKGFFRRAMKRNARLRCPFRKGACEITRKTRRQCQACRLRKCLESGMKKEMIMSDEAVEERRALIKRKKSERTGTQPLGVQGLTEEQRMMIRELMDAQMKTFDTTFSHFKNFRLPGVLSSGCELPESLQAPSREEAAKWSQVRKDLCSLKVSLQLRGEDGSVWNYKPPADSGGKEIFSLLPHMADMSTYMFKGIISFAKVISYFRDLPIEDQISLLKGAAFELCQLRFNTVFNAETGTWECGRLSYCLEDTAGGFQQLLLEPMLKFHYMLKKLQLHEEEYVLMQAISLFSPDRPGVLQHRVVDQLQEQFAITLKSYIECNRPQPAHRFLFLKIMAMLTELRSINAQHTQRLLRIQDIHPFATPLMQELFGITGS
How it was run: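 hPXR-Luc HepG2 cells, 2000/well in 5% charcoal-stripped FBS medium, attached 5 h, then exposed 24 h at 37C to compounds. Viability by CellTiter-Fluor, then luciferase luminescence with ONE-Glo.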

[17] = target: Nuclear receptor subfamily 1 group I member 2 (Homo sapiens) (UniProt O75469); experiment: Dual reporter qHTS for antagonist of Pregnane X Receptor (hPXR) against the NCATS DSHEA and TCM libraries: Luminescence Readout (AID 1920060); details: hPXR dual reporter cells, luciferase luminescence, antagonist mode; series mostly up to 40 µM;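 further: HepG2 cells carrying hPXR luciferase reporter stimulated with rifampicin at 2 µM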
How it was run: (§2)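 hPXR-Luc HepG2 cells exposed 24 h at 37 C to compounds with 2 uM rifampicin in antagonist mode; luciferase luminescence measured by ONE-Glo, with CellTiter-Fluor viability read beforehand.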

[18] = Dual reporter qHTS for antagonist of Pregnane X Receptor (hPXR) against the NCATS DSHEA and TCM libraries: Fluorescence Readout (AID 1920061); details: PXR dual reporter cells, antagonist mode; series mostly up to 40 µM
How it was run: as §2

[19] = qHTS profiling for inhibitors of Plasmodium falciparum proliferation (AID 504749); further: nearly all actives have a fitted effect of over 60% in size; details: P. falciparum in erythrocytes, SYBR Green DNA, 72 h, at 28.7 µM (top of the series)
How it was run: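 SYBR Green fluorescence (ex 485 nm, em 535 nm) reports parasite DNA after 72 h compound exposure of infected red cells at 0.3% parasitemia, 2.5% hematocrit; signal normalized to 0.29 uM artemisinin and vehicle wells.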

[20] = target: Cytochrome P450 1A2 (Homo sapiens) (UniProt P05177); experiment: p450-cyp1a2 (AID 410; calls by dose curve; further: potency means the concentration at half of the fitted maximal effect); details: recombinant CYP1A2, luciferin-ME demethylation, luminescence; series mostly up to 25.6 µM
Cytochrome P450 1A2 (Homo sapiens), sequence (P05177 whole entry, looked up): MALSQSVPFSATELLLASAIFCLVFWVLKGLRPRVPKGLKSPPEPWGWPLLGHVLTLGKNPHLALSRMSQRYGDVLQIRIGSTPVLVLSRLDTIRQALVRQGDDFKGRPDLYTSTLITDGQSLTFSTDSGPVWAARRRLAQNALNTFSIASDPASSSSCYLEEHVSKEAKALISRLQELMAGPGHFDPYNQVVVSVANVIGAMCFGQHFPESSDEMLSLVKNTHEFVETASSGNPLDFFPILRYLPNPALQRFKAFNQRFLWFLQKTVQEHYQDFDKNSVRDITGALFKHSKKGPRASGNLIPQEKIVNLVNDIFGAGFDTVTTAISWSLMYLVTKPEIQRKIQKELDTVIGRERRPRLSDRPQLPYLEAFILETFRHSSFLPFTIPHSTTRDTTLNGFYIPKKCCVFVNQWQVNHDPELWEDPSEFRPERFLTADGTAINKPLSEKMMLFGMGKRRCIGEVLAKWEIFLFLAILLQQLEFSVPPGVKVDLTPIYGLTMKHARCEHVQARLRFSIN
How it was run: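 Read-out is luminescence from luciferin produced by CYP1A2 demethylation of Luciferin-ME (100uM, at Km). Detection reagent stopped the 60 min NADPH-dependent reaction; signals were normalized to 57 uM furafylline.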

SMILES: COc1cc(OC)c(/C=C2/C(=O)Nc3ccccc32)c(OC)c1
- outcome [1]: inactive
- outcome [2]: inactive
- outcome [3]: inactive
- Potency [4]: 16.4 µM (active)
- outcome [5]: inactive

SMILES: CN1C[C@H](C(=O)N[C@]2(C)O[C@@]3(O)C4CCCN4C(=O)[C@H](Cc4ccccc4)N3C2=O)C[C@@H]2c3cccc4[nH]cc(c34)C[C@H]21 (some centres undefined)
- Potency [6]: 0.224 µM (active)
- Potency [7]: 2.24 µM (active)
- Potency [8]: 2.51 µM (active)
- Potency [9]: inactive

SMILES: CC(=O)O[C@H]1C[C@@H]2CCC3C(CC[C@@]4(C)[C@H]3C[C@H]([N+]3(C)CCCCC3)[C@@H]4OC(C)=O)[C@@]2(C)C[C@@H]1[N+]1(C)CCCCC1 (some centres undefined)
- Potency [9]: inactive

SMILES: C[S+](CC[C@H](N)C(=O)O)C[C@H]1O[C@@H](n2cnc3c(N)ncnc32)[C@H](O)[C@@H]1O (some centres undefined)
- Potency [10]: inactive

SMILES: S=C(S)N1CCCC1
- outcome [1]: inactive
- outcome [2]: inactive
- Potency [6]: 2.82 µM (active)
- Potency [7]: 2.82 µM (active)
- Potency [8]: 7.94 µM (active)
- outcome [3]: inactive
- outcome [5]: inactive

SMILES: O=S(=O)(O)O
- outcome [11]: inactive
- outcome [12]: inactive
- outcome [13]: inactive
- max response [14]: -1.96%
- outcome [15]: inactive
- Potency [16]: inactive
- outcome [17]: inactive
- outcome [18]: inactive

SMILES: C[C@]12CC[C@H]3[C@@H](CCC4=CC(=O)CC[C@@]43C)[C@@H]1CC[C@@H]2O
- Potency [10]: 8.09 µM (active)
- activity, negative = inhibition ([19]; parasite line A): -11.8%
- activity, negative = inhibition ([19]; parasite line B): -14.6%

SMILES: COC1=CC(=O)O[C@@H](/C=C/c2ccc3c(c2)OCO3)C1
- outcome [11]: inactive
- outcome [12]: inactive
- outcome [13]: inactive
- max response [14]: 0.0511%
- outcome [15]: inactive
- Potency [16]: inactive
- outcome [17]: inactive
- outcome [18]: inactive

SMILES: O=C(Oc1ccccc1)N1CCC[C@@]2(CCN(Cc3ccccc3)C2)C1
- Potency [20]: 15.8 µM (active)

SMILES: O=C(Nc1ccccc1)N1CCC2(CC1)CCN(C(=O)Oc1ccccc1)CC2
- Potency [20]: inactive

Source: PubChem BioAssay (NCATS)
